# Assay results from ChEMBL document CHEMBL4513216, “Probing the Open Global Health Chemical Diversity Library for Multistage-Active Starting Points for Next-Generation Antimalarials” (ACS Infect Dis, 2020).
# About 2,700 (4%) of roughly 68,000 compounds showed an effect of 50% or more. Many of the other results were omitted from the sample, so strong results are more common in it than they were.
# Test system: Plasmodium berghei
# Assay: Screen against P. berghei liver stage (PbLuc), transformed with Luciferase, at 2uM
# Assay type: functional, HepG2
# Details: tested at 2 uM
row,Compound,INHIBITION
1,CCOCCN1CCN(CC(=O)N2CCC2)CC1CC (configuration not stated),53.98%
2,CNC(=O)NC(=O)CCN1CCN(c2nccs2)CC1,27.2%
3,Cn1nccc1CN1CCOC(c2cccc(Nc3ccccn3)n2)C1 (configuration not stated),-88.78%
4,CCn1cnnc1CNC(=O)N(C)Cc1ccc2c(c1)OCCO2,-16.42%
5,COC(=O)[C@H]1C[C@@H](O)CCN1S(=O)(=O)c1cc(Cl)ccc1OC,55.18%
6,O=C(c1ccc(S(=O)(=O)NCC(F)F)cc1)N1CC[C@H]2CNC[C@H]21,26.74%
7,CN(C)C(=O)COCc1cncc2c1CCN(Cc1cnn(C)c1)C2,14.91%
8,COC(=O)[C@@H]1Cc2ncn(C)c2CN1S(=O)(=O)c1ccc(OC)cc1,47.42%
9,CNS(=O)(=O)c1cnccc1N1CCN(C(C)C)CC1,15.75%
10,Cc1cc(CNC2CCCN(Cc3noc(C4CC4)n3)C2)on1 (configuration not stated),7.01%
11,Cc1csc(C2(NCc3csc(C4CC4)n3)CCCC2)n1,-9.69%
12,COc1ccc(SC(C)C(=O)N2CCC(O)CC2)cc1 (configuration not stated),-0.39%
13,CCc1nnc2n1CCN(Cc1ncc(-c3ccc(F)cc3)o1)C2,1.6%
14,Cc1nc(=O)c(CC(=O)N2C[C@H]3CC[C@@H](C2)N(CC2CCC2)C3)c(C)[nH]1,25.47%
15,COCC1(CNC(=O)[C@@]23CNC[C@@H]2CN(C2CCCC2)C3)CC1,83.98%
16,Cc1nnc(NC(=O)CN2CCCC2c2noc(C3CC3)n2)s1 (configuration not stated),-32.11%
17,CCCc1cc(CNc2cc(CCC)nc3ccnn23)on1,-15.75%
18,O=C(NCc1ccccn1)NCC(c1ccco1)N1CCCC1 (configuration not stated),53.61%
19,CCc1c(C)[nH]c(C(C)(C)N)nc1=O,-33.81%
20,O=C(Nc1ccccn1)N(CCO)Cc1ccsc1,58.49%
21,Nc1cc2c(nn1)CCN(C(=O)c1csc(-c3cccs3)n1)C2,38.67%
22,COc1ccc(CCN2CC(NCc3ncc[nH]3)CC2=O)cc1 (configuration not stated),45.41%
23,CC(=O)N1CCCC1c1nc(N(C)C)ncc1-c1ccccc1 (configuration not stated),7.47%
24,CC1N(C)C(=O)COC12CCN(Cc1nccs1)CC2 (configuration not stated),-52.93%
25,COCCN1C[C@@H](C)[C@@]2(COCCN(C(=O)c3cccs3)C2)C1,-3.19%
26,CC1CCCN(Cc2cccc(C(=O)Nc3nccs3)c2)C1 (configuration not stated),63.46%

row,Compound,INHIBITION
1,COc1ccc(Cl)cc1NCC(=O)NCCNc1ncccn1,-5.6%
2,Cc1nn(CC(=O)Nc2ccc(F)cc2)c(N)c1C#N,58.12%
3,Cn1c(CCNC(=O)C2CCCN(C3CCOCC3)C2)n[nH]c1=O (configuration not stated),-36.65%
4,COCCC(=O)N1CCCC1c1nc(O)cc(C(C)C)n1 (configuration not stated),-1.69%
5,CCCn1ncc2c(C(=O)Nc3cnn(CC)c3C)cc(C3CC3)nc21,34.52%
6,CN(Cc1ccccc1F)C(C(N)=O)c1ccccc1 (configuration not stated),24.62%
7,CN(C(=O)C1CCOCC1)[C@@H]1CCC[C@@H](N2CCCC2)[C@@H]1O,-29.66%
8,O=C(c1cccc(=O)[nH]1)N(Cc1ccsc1)CC1CCCO1 (configuration not stated),-2.31%
9,COc1cc(C)ccc1C(=O)N1CCC2(CCC(=O)N(C(C)C)C2)CC1,-4.62%
10,COC(=O)c1ncccc1N1CCCCC1,-18.04%
11,Cc1ncnc2c1CCN(Cc1ccc3c(c1)OCO3)CC2,-39.9%
12,CCn1ccnc1CN1CCCN(C(=O)COC2CCCCC2)CC1,-2.87%
13,NCCc1cccc(CN2CCN(c3ccccc3)C(=O)C2)c1,22.72%
14,Cc1nc2c(c(NC3CC3)n1)CCN(C(=O)CCO)CC2,-10.44%
15,O=C(N[C@H]1COC[C@@H]1N1CCCC1)c1c[nH]nc1C1CCCCC1,77.54%
16,C[C@@H]1CN(CC(C)(C)N2CCCCC2)C[C@@]1(O)C1CC1,51.31%
17,Cc1nc(CN2CCCN(C(=O)CCc3ccco3)CC2)cs1,11.2%
18,Cc1cc(CN(C)C(=O)NC2CCCC2)no1,29.12%
19,CCOC(=O)Cn1nnnc1-c1ccccc1,23.9%
20,CCc1ccc(C(=O)N2CCN(CCO)CC2)o1,31.7%
21,Cc1nnc(C(C)N(C)Cc2c(C)nn(-c3ccccc3C)c2C)o1 (configuration not stated),29.39%
22,Cc1nn(C)c(C)c1C1CCCN1c1ncnc2[nH]ccc12 (configuration not stated),-41.8%
23,Cc1nc(-c2ccsc2)ccc1C(=O)NCCCN1CCOCC1,-10.47%
24,CN1CCc2c(C#N)c(NCCc3ccccc3)n3cnnc3c2C1,-30.35%
25,O=C(CSCC1CC1)N1CCCC2(CCC(=O)N(CC3CC3)C2)C1 (configuration not stated),1.42%
26,CN1CCC(Oc2ccc(NC(=O)c3ccccc3Br)cc2)CC1,16.64%

row,Compound,INHIBITION
1,CCc1nnc2n1CCN(C(=O)C(C)Oc1ccc(C#N)cc1)C2 (configuration not stated),10.77%
2,Cc1cc(C)nc(N2CCCC(c3cccc(-n4ccnc4)n3)C2)n1 (configuration not stated),-2.89%
3,O=C(COCC(=O)N1CCCCCC1)NCc1cccc(Br)c1,50.97%
4,O=C(CS(=O)(=O)Cc1ccccc1)NCc1ccccc1F,50.59%
5,COC(=O)c1ccc(C(=O)NCc2ccco2)nc1,-44.93%
6,Cc1cc(S(=O)(=O)NCC(C)(O)CN(C)C)c(F)cc1F (configuration not stated),8.05%
7,Cc1cccc(N2CCC3(CCCN3Cc3cnn(C)c3C)CC2)n1,11.33%
8,O=C(Cn1nc(-c2ccc(F)cc2)oc1=O)NCCc1ccccc1,20.57%
9,Cn1nc(CC(C)(C)C)cc1NC(=O)c1ccc2[nH]nnc2c1,16.95%
10,CN(C)C(=O)COC[C@@H]1CC[C@H]2[C@H](CCN2c2ccccn2)O1,-3.69%
11,CCN1CCN(C2CCN(C(C(N)=O)c3ccccc3)CC2)C1=O (configuration not stated),-42.16%
12,CC(C)(C)CCN1CCN(Cn2nccc2-c2cccnc2)CC1,-15.83%
13,FC(F)(F)CCc1ncnn1-c1ccc2c(c1)OCO2,11.9%
14,CSCC(C)(O)CNC(=O)c1ccc(F)cc1Cl (configuration not stated),-29.65%
15,Cc1cccc2cc(C(=O)N3CCC(F)(F)CC3)n(C)c12,28.1%
16,CCN1CCc2c(sc3c2C(=O)NC(C=Cc2ccccc2)N3)C1 (configuration not stated),-18.77%
17,Cc1ccc(CN(C)C(=O)CN2CC(n3cccn3)C2)o1,3%
18,CC(=O)N[C@@H]1CN(C(=O)CC2CC2)C[C@H]1O,53.16%
19,CNC(=O)c1cc(C)n(-c2cccc(OC)c2)c1C,31.7%
20,CCC(C)(CNC(=O)Nc1nncs1)N1CCOCC1 (configuration not stated),-42.64%
21,O=C(NCC(F)F)c1cc(-c2ccccc2)nc2ncnn12,5.88%
22,COCCN1CC[C@H]2CN(c3cc(OC)ncn3)C[C@@H]2C1=O,-25.53%
23,Cc1cc(-c2cnc(N3CCC(C(N)=O)CC3)nc2C(C)C)on1,-12.93%
24,CC(C)(C)C(=O)N1C[C@H](c2ccsc2)[C@H]2CN(C3CCCCC3)CC[C@H]21,25.41%
25,CCC1=N[C@@]2(CC[C@@H]3CN(Cc4ccc(F)cc4)C[C@@H]32)C(=O)N1C,-22.23%
26,O=C(c1cccnc1O)N(Cc1ccsc1)CC1CCCO1 (configuration not stated),-85.83%

row,Compound,INHIBITION
1,O=C(O)c1ccccc1-n1cnc(CN2CCCCCC2)c1,25.41%
2,CCNc1cc2c(nn1)CCN(C(=O)C1Cc3ccccc3S1)C2 (configuration not stated),27.6%
3,Cc1ncc(S(C)(=O)=O)c(N2CCCCCC2)n1,2.97%
4,N#Cc1ncn(CCC(=O)Nc2cccc(Cl)c2)n1,7.13%
5,FC(F)(F)Cn1ccnc1CN1CCCC1c1noc(C2CC2)n1 (configuration not stated),-2.7%
6,Cc1noc(C)c1CN1CC[C@H]2OCC[C@@H](C(=O)N3CCCO3)[C@H]2C1,59.08%
7,Cc1nc(CC(=O)N2CCC(Nc3cccnn3)CC2)cs1,3.97%
8,CC1(C)CC(=O)N(CC(=O)Nc2ccon2)c2ccccc21,40.97%
9,COCCOc1ccc(NC(=O)N2CCOC(C(N)=O)C2)cc1F (configuration not stated),29.89%
10,CSCCC(=O)N1CCC(CCC(=O)NCC2CCCO2)CC1 (configuration not stated),20.71%
11,COc1ccc(C(O)CN2CC(n3nc(C)cc3C)C2)cc1 (configuration not stated),-1.02%
12,CCOc1ncccc1C(=O)N1CCCC1Cn1nc(C)cc1C (configuration not stated),11.95%
13,COc1cc(N2CCC(c3nccn3Cc3ccccc3)CC2)ncn1,-2.99%
14,Cc1nc2c(c(Nc3ccccn3)n1)CN(S(C)(=O)=O)CC2,-48.89%
15,CC(CO)NS(=O)(=O)c1cccc(C(C)C)c1 (configuration not stated),60.13%
16,CC(C)c1nnc(CN(C)C(c2ccccc2)c2ccc(F)cc2)o1 (configuration not stated),-7.07%
17,Cc1cc(F)ccc1N1CCC(N2C[C@@H](C)[C@@](C)(O)C2)CC1,67.28%
18,Cc1cc(C)cc(CNCCS(=O)(=O)N2CCOCC2)c1,-6.33%
19,CCc1nc(CN2CCCN(C(=O)c3ccccc3)CC2)cs1,-10.44%
20,Cc1cc(-c2cnc(C(C)C)nc2CN(C)C(=O)c2ccccn2)on1,56.57%
21,CCc1ccc(-c2cn3c(C(=O)N[C@H](C(N)=O)[C@@H](C)O)csc3n2)cc1,61.82%
22,CCn1nc(C)c(CNC(=O)c2nnc3ccc(Cl)cc3n2)c1C,26.56%
23,CCOCC1CN(Cc2ccco2)Cc2nccn2C1 (configuration not stated),-7.76%
24,COc1cccc(-n2c(C)cc(C(=O)NC(C)(C)C(N)=O)c2C)c1,50.05%
